For 40 molecules, Inhibition results are on record in ChEMBL document CHEMBL1157539, “Thousands of chemical starting points for antimalarial lead identification” (Nature, 2010).

The first assay concerns Plasmodium falciparum. Put plainly: GSK_TCMDC: Inhibition of Plasmodium falciparum 3D7 in whole red blood cells, using parasite LDH activity as an index of growth. Test compounds present at 2uM. Format: functional.
`O=C(NCC1CCN(CCN2CCc3ccc4c(c3C2)OCO4)CC1)c1ccc(-c2ccc(C(F)(F)F)cc2)cc1`: the Inhibition (as a rule, how much of the control response was suppressed) came out at 93%.
On to `Cc1cccc(-c2nc3[nH]c(=O)cc(NC(=O)C(C)C)n3n2)c1`, for which the Inhibition came to 96%.
Same read-out and setting: the figure for `CNc1nc(N/N=C/c2cc3c(cc2[N+](=O)[O-])OCO3)nc(Nc2cccc(C(F)(F)F)c2)n1` is 100%; for `COc1ccccc1-c1[nH]c2ccccc2c1CN1CCC(c2c(C)cccc2C)CC1` it is 96%.
On the same count and under the same terms, the figure for `Cc1cc(OCC2CCCO2)c2cc(NC(=O)C(=O)Nc3ccc4nc(C)cc(OCC5CCCO5)c4c3)ccc2n1` (stereo not given) is 96%; for `Cc1[nH]c(C)c(-c2ccc(C#Cc3ccc(F)cc3F)cc2)c(=O)c1Br` it is 97%; for `Cc1cc(Nc2ccc(C)c(Cl)c2)n2ncnc2n1` it is 98%.
The same measure, in the same setting: the same measure for `COc1cccc2c1CCN(CCN1CCC(NC(=O)c3ccc(-c4cccc(Cl)c4Cl)cc3)CC1)C2`: 100%.
`COc1ccc(N2C(=O)C3C(C2=O)C2(C)c4ccccc4C3(C)c3ccccc32)c([N+](=O)[O-])c1` (stereo not given): the Inhibition is listed as 99%.
On the same count and under the same terms, the same measure for `COc1ccc2nccc([C@@H](O)CN3CCC(NCc4cc5ccccc5nc4O)CC3)c2c1.Cl`: 97%.
`COc1ccc(-c2ccc(NC(=O)c3ccc(Cl)cc3)cc2)cc1CN(C)CCN(C)C.O=C(O)C(F)(F)F` gave an Inhibition of 97%.
Take `CCOC(=O)c1c(C)noc1Nc1cccc(C)c1C`: the Inhibition was 98%.
Consider `O=C(N[C@H]1CCCC[C@H]1C(=O)O)c1ccccc1`, for which the Inhibition is listed as 95%.
Still for that read-out and setting: the figure for `COc1cc2c(cc1COc1ccccc1)CCN1Cc3cc(OC)c(OC)cc3CC21` (stereo not given) is 99%; for `CCC[C@@H](/C=N/N(C)C(=O)OC(C)(C)C)NC(=O)[C@H](CC(C)C)NC(=O)c1cc2cccc(OC)c2o1` it is 88%; for `Cc1cccc2nc(-c3cccc(-c4cccc(NC(=O)C(C)CN5CCN(C)CC5)c4)c3)[nH]c12` (stereo not given) it is 99%.
Still for that read-out and setting: the same measure for `Nc1ncc(-c2ccc(F)cc2)c2ccc(-c3cccc(F)c3)cc12`: 99%.
With `Cc1cc(CN2CCCN(c3ccc4c(c3)CCN(Cc3ccc(-c5ncc[nH]5)cc3)CC4)CC2)n(C)n1`, the Inhibition amounted to 86%.
On the same count and under the same terms, the figure for `COc1ccc(NS(=O)(=O)c2cccc(C(=O)Nc3ccc(C(F)(F)F)cc3)c2)cc1N1CCN(CC(C)C)CC1.O=C(O)C(F)(F)F` is 94%.
Same read-out and setting: the same measure for `CN1CCN(c2ccnc3ccc(NC(=O)Nc4ccccc4Br)cc23)CC1.Cl`: 100%; for `CCc1cc2c3c(N)nc(N)nc3ccc2n1CC`: 93%; for `CN1CCN(Cc2cccc(-c3ccc4c(Nc5ccc(Oc6ccccc6)cc5)ccnc4c3)c2)CC1`: 100%.
The molecule `CCCn1c(O)nnc1SCC(=O)Nc1cc(Cl)ccc1Cl` yielded an Inhibition of 88%.
Still for that read-out and setting: the same measure for `Cc1noc(C)c1-c1ccc2c(Nc3ccccc3C(C)(C)C)c(C(=O)NCc3cccc4ccccc34)cnc2c1.Cl`: 96%; for `CS(=O)(=O)c1ccc(Nc2ncc(-c3ccc(S(C)(=O)=O)cc3)c(OCC(F)(F)F)n2)cc1`: 97%; for `O=C(NCC1COc2ccccc2O1)c1cnc2c(c1)nc(-c1c[nH]c(-c3ccccc3)n1)n2CCSCc1c(F)cccc1Cl` (stereo not given): 95%.
`CN1CCCN(Cc2ccc(-c3cccc(NC(=O)c4ccc(C#N)cc4)c3)cc2)CC1.O=C(O)C(F)(F)F` showed an Inhibition of 100%.
`CN(C)CC(=O)NCC(NCCCNc1cc(=O)c2ccccc2[nH]1)c1cc(Br)cc(Br)c1` (stereo not given) came in with an Inhibition of 98%.
On the same count and under the same terms, the same measure for `CN1CCN(c2cccc(-c3nnc(-c4cccc(OCC(=O)NCc5ccc(C(F)(F)F)cc5)c4)o3)c2)CC1`: 98%; for `Cc1ccc(Nc2nc3cc(Nc4ccnc(Nc5ccc(CS(C)(=O)=O)cc5)n4)ccc3o2)cc1`: 99%; for `COc1ccc2nc(/N=C3\NC(c4ccccn4)(c4ccccn4)C(=O)N3C)[nH]c2c1`: 99%.
The molecule `COc1cc(NC(=O)/C=C/c2cc(F)cc(F)c2F)cc(OCCN2CCC(O)(c3ccccc3)CC2)c1.O=C(O)C(=O)O` returned an Inhibition of 100%.
The same measure, in the same setting: the same measure for `CCCOc1ccc(C(=O)Nc2nonc2-c2ccc(OC)c(OC)c2)cc1`: 99%; for `CCCCCCN(CCCCCC)CC(O)c1c(OC)ccc2ccccc12.Cl` (stereo not given): 100%; for `O=C(Cc1ccccc1)NC(c1ccc(Cl)cc1)c1ccc2cccnc2c1O` (stereo not given): 93%.
Molecule `CC(=O)Oc1cc(C(=O)Nc2ccc(Cl)cc2)cc2ccccc12` showed an Inhibition of 88%.
On the same count and under the same terms, the same measure for `Cc1cc(O)c(-c2cc(C(=O)Nc3cccnc3)[nH]n2)cc1C`: 97%; for `CC(C)c1sc(N2CCN(C)CC2)nc1C(=O)Nc1cccc2c1CCCC2.O=C(O)C(F)(F)F`: 98%; for `CS(=O)(=O)O.FC(F)(F)COc1ccc(CCNCCCCNCCc2ccc(OCC(F)(F)F)c3ccccc23)c2ccccc12`: 99%.
Still for that read-out and setting: the figure for `Cn1c(=O)c2cc(C(=O)NCCCN3CCCCCC3)sc2c2ccccc21` is 99%.

In a further assay the test system is Plasmodium falciparum. Put plainly: GSK_TCMDC: Inhibition of Plasmodium falciparum Dd2 in whole red blood cells, using parasite LDH activity as an index of growth. Test compounds present at 2uM. The format is functional.
Turning to `O=C(NCC1CCN(CCN2CCc3ccc4c(c3C2)OCO4)CC1)c1ccc(-c2ccc(C(F)(F)F)cc2)cc1`, the Inhibition was 34%.
In turn, `Cc1cccc(-c2nc3[nH]c(=O)cc(NC(=O)C(C)C)n3n2)c1` gave an Inhibition of 93%.
As to `CNc1nc(N/N=C/c2cc3c(cc2[N+](=O)[O-])OCO3)nc(Nc2cccc(C(F)(F)F)c2)n1`, the Inhibition turned out to be 60%.
Still for that read-out and setting: the same measure for `COc1ccccc1-c1[nH]c2ccccc2c1CN1CCC(c2c(C)cccc2C)CC1`: 13%; for `Cc1cc(OCC2CCCO2)c2cc(NC(=O)C(=O)Nc3ccc4nc(C)cc(OCC5CCCO5)c4c3)ccc2n1` (stereo not given): 32%.
`Cc1[nH]c(C)c(-c2ccc(C#Cc3ccc(F)cc3F)cc2)c(=O)c1Br` yielded an Inhibition of 98%.
Still for that read-out and setting: the same measure for `Cc1cc(Nc2ccc(C)c(Cl)c2)n2ncnc2n1`: 91%.
Same read-out and setting: the figure for `COc1cccc2c1CCN(CCN1CCC(NC(=O)c3ccc(-c4cccc(Cl)c4Cl)cc3)CC1)C2` is 38%; for `COc1ccc(N2C(=O)C3C(C2=O)C2(C)c4ccccc4C3(C)c3ccccc32)c([N+](=O)[O-])c1` (stereo not given) it is 54%.
Still for that read-out and setting: the same measure for `COc1ccc2nccc([C@@H](O)CN3CCC(NCc4cc5ccccc5nc4O)CC3)c2c1.Cl`: 0%.
`COc1ccc(-c2ccc(NC(=O)c3ccc(Cl)cc3)cc2)cc1CN(C)CCN(C)C.O=C(O)C(F)(F)F` had an Inhibition of 61%.
`CCOC(=O)c1c(C)noc1Nc1cccc(C)c1C` displayed an Inhibition of 0%.
With `O=C(N[C@H]1CCCC[C@H]1C(=O)O)c1ccccc1`, the Inhibition stood at 3%.
`COc1cc2c(cc1COc1ccccc1)CCN1Cc3cc(OC)c(OC)cc3CC21` (stereo not given) displayed an Inhibition of 84%.
On the same count and under the same terms, the figure for `CCC[C@@H](/C=N/N(C)C(=O)OC(C)(C)C)NC(=O)[C@H](CC(C)C)NC(=O)c1cc2cccc(OC)c2o1` is 61%; for `Cc1cccc2nc(-c3cccc(-c4cccc(NC(=O)C(C)CN5CCN(C)CC5)c4)c3)[nH]c12` (stereo not given) it is 99%; for `Nc1ncc(-c2ccc(F)cc2)c2ccc(-c3cccc(F)c3)cc12` it is 89%.
`Cc1cc(CN2CCCN(c3ccc4c(c3)CCN(Cc3ccc(-c5ncc[nH]5)cc3)CC4)CC2)n(C)n1` returned an Inhibition of 8%.
Still for that read-out and setting: the figure for `COc1ccc(NS(=O)(=O)c2cccc(C(=O)Nc3ccc(C(F)(F)F)cc3)c2)cc1N1CCN(CC(C)C)CC1.O=C(O)C(F)(F)F` is 4%; for `CN1CCN(c2ccnc3ccc(NC(=O)Nc4ccccc4Br)cc23)CC1.Cl` it is 95%.
Still for that read-out and setting: the figure for `CCc1cc2c3c(N)nc(N)nc3ccc2n1CC` is 0%; for `CN1CCN(Cc2cccc(-c3ccc4c(Nc5ccc(Oc6ccccc6)cc5)ccnc4c3)c2)CC1` it is 100%; for `CCCn1c(O)nnc1SCC(=O)Nc1cc(Cl)ccc1Cl` it is 53%.
The same measure, in the same setting: the same measure for `Cc1noc(C)c1-c1ccc2c(Nc3ccccc3C(C)(C)C)c(C(=O)NCc3cccc4ccccc34)cnc2c1.Cl`: 64%; for `CS(=O)(=O)c1ccc(Nc2ncc(-c3ccc(S(C)(=O)=O)cc3)c(OCC(F)(F)F)n2)cc1`: 98%.
Molecule `O=C(NCC1COc2ccccc2O1)c1cnc2c(c1)nc(-c1c[nH]c(-c3ccccc3)n1)n2CCSCc1c(F)cccc1Cl` (stereo not given) gave an Inhibition of 10%.
On the same count and under the same terms, the figure for `CN1CCCN(Cc2ccc(-c3cccc(NC(=O)c4ccc(C#N)cc4)c3)cc2)CC1.O=C(O)C(F)(F)F` is 26%; for `CN(C)CC(=O)NCC(NCCCNc1cc(=O)c2ccccc2[nH]1)c1cc(Br)cc(Br)c1` (stereo not given) it is 2%; for `CN1CCN(c2cccc(-c3nnc(-c4cccc(OCC(=O)NCc5ccc(C(F)(F)F)cc5)c4)o3)c2)CC1` it is 86%.
Take `Cc1ccc(Nc2nc3cc(Nc4ccnc(Nc5ccc(CS(C)(=O)=O)cc5)n4)ccc3o2)cc1`: the Inhibition amounted to 66%.
The same measure, in the same setting: the figure for `COc1ccc2nc(/N=C3\NC(c4ccccn4)(c4ccccn4)C(=O)N3C)[nH]c2c1` is 98%; for `COc1cc(NC(=O)/C=C/c2cc(F)cc(F)c2F)cc(OCCN2CCC(O)(c3ccccc3)CC2)c1.O=C(O)C(=O)O` it is 82%.
The molecule `CCCOc1ccc(C(=O)Nc2nonc2-c2ccc(OC)c(OC)c2)cc1` came in with an Inhibition of 97%.
On the same count and under the same terms, the same measure for `CCCCCCN(CCCCCC)CC(O)c1c(OC)ccc2ccccc12.Cl` (stereo not given): 100%.
On the same count and under the same terms, the same measure for `O=C(Cc1ccccc1)NC(c1ccc(Cl)cc1)c1ccc2cccnc2c1O` (stereo not given): 64%.
The same measure, in the same setting: the figure for `CC(=O)Oc1cc(C(=O)Nc2ccc(Cl)cc2)cc2ccccc12` is 47%; for `Cc1cc(O)c(-c2cc(C(=O)Nc3cccnc3)[nH]n2)cc1C` it is 97%.
As to `CC(C)c1sc(N2CCN(C)CC2)nc1C(=O)Nc1cccc2c1CCCC2.O=C(O)C(F)(F)F`, the Inhibition was 50%.
Still for that read-out and setting: the same measure for `CS(=O)(=O)O.FC(F)(F)COc1ccc(CCNCCCCNCCc2ccc(OCC(F)(F)F)c3ccccc23)c2ccccc12`: 70%; for `Cn1c(=O)c2cc(C(=O)NCCCN3CCCCCC3)sc2c2ccccc21`: 99%.
